Assay outcomes deposited in PubChem BioAssay by National Center for Advancing Translational Sciences (NCATS).
Hits are enriched below; roughly 21% of the tested compounds scored in any of these assays.
CHX counter: counter-screen for Shiga toxin inhibitors: cycloheximide protein synthesis inhibition | hit rate 12% among 300,000 | max response, % | AID 2314 | cell reporter, cycloheximide protein synthesis inhibition counterscreen; in the data active = max response mostly above about 13%, no sharp cut-off; inactive = mostly below about 14%; note: read at 38.3 µM for the half of the compounds with a filed dose; 0% is about no effect
NS1 function inh: influenza NS1 inhibition; Potency, µM (highest dose often 46.1 µM), for inactives: at the highest dose activity, positive = more growth; hit rate 0.4% among 270,000; AID 2326; calls by dose curve; note: potency is the fitted concentration of half-maximal effect; actives are rising curves; nearly all actives have a fitted effect of over 50% in size
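In this qHTS, NS1 from influenza A is expressed in budding yeast, where it slows growth. Cells are switched from glucose to 2% galactose medium (pH 6.0, -URA), treated with compound, and growth recovery is read at OD600.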
Shiga inhibitor: inhibitors of Shiga toxin in Vero cells; hit rate 9.2% among 290,000; Vero cells, Shiga toxin protein synthesis inhibition reporter; inhibition, % at 38.7 µM; in the data active = inhibition mostly above about 28%, no sharp cut-off; inactive = mostly below about 43%; note: 0% is about no effect
Pf growth 96h: P. falciparum growth inhibition at 96 hours. P. falciparum luciferase reporter growth, 96 h. Potency, µM (series often up to 28.7 µM), without a hit: at the highest dose activity change, negative = inhibition, most hits filed as inhibitors. hit rate 6.9% among 320,000. AID 504834; note: potency is the fitted concentration of half-maximal effect; % is set by controls: 0 for no effect and ±100 for the full control effect
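96 h incubation, 37 C, 5% CO2, of luciferase-reporter P. falciparum-infected RBCs (2% hematocrit, 0.05% parasitemia final) with test compounds; endpoint luminescence.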
SARS PLpro yeast: inhibitors of SARS-CoV papain-like protease in yeast; AID 485353; Potency, µM (highest dose often 32.9 µM), for inactives: top-dose activity, positive = growth rescue, usual class: activators; S. cerevisiae expressing SARS-CoV PLpro, growth rescue; hit rate 0.19% among 330,000; calls by dose curve; note: potency is the fitted concentration of half-maximal effect; 0% is about no effect; nearly all actives have a fitted effect of over 55% in size
Pf growth 48h: P. falciparum growth inhibition at 48 hours (one generation); P. falciparum luciferase growth in erythrocytes, 48 h; Potency, µM (highest dose often 28.7 µM), for the others: at the top dose activity change, negative = inhibition, hits mostly inhibitors; hit rate 5.9% among 310,000; note: potency is the fitted concentration of half-maximal effect; % is set by controls: 0 for no effect and ±100 for the full control effect
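In quantitative HTS format, infected erythrocytes bearing luciferase-reporter parasites were treated for a single generation at 37 C. Luminescence after adding detection reagent served as the growth measure.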
* = called active by the depositor; i = inactive; ? = inconclusive; . = not tested or not shown; [ ] = dose if it differs, or a comment. Unless noted, calls come from the whole dose curve; as a rule, active = well fitted inhibition curve with a large enough effect; inconclusive = small, poorly fitted or top-dose-only effect, or another doubt; inactive = no such curve, though single readings can be large or run the other way.

SMILES	CHX counter	NS1 function inh	Shiga inhibitor	Pf growth 96h	SARS PLpro yeast	Pf growth 48h
CCN(C(=O)CN1C(=O)/C(=C/c2ccccc2F)SC1=S)C1CCS(=O)(=O)C1 (configuration not stated)	-2	5%	-3	?	29%	-6%
CCOc1cc(/C=C/C(=O)c2ccc(C)cc2)ccc1OCC(=O)N(C)C	-1	-12%	19	?	2%	?
O=C(NCCCc1ccccc1)c1ccccc1	40*	-11%	76*	9.3µM*	?	30%
Cc1c(C(=O)Nc2ccc3c(c2)OCCO3)cnn1C	48*	-8%	78*	?	-1%	229%
Cc1ccc(N=Cc2nc(-c3ccco3)oc2O)cc1	29*	-9%	101*	4%	-3%	11%
C/C(=C\C(=O)c1ccc(C)cc1)Nc1ccc(N2CCOCC2)cc1	1	-7%	-5	11%	-16%	?
CN(CC(=O)Nc1ccc(F)cc1)C(=O)C1CCN(C(=O)Nc2ccccc2)CC1	.	.	.	?	1%	?
Cc1cccc(OCCC(=O)Nc2ccc(F)c(Cl)c2)c1	7	-48%	-5	32%	-53%	27%
Cc1ccc(NC(=S)N2CCSC2c2cccs2)cc1 (configuration not stated)	29*	.	132*	13%	5%	13%
O=CNNC(=O)c1cccc([N+](=O)[O-])c1	-1	1%	-12	59%	22%	32%
CN(Cc1cccc(F)c1)C(=O)CNS(=O)(=O)c1ccc2ccccc2c1	-3	3%	24	35%	1%	9%
C/C(=N\NC(=O)c1ccc(CN2CCOCC2)cc1)c1cccc([N+](=O)[O-])c1	-1	-2%	-12	?	-6%	-25%
Cc1ccc(C(=O)NC(=S)NCC2CCCO2)cc1Br (configuration not stated)	52*	-5%	78*	76%	3%	70%
CCS(=O)(=O)c1cc([N+](=O)[O-])c(Sc2ccccc2NC(C)=O)s1	14*	3%	33	0%	3%	-6%
CCOc1ccc(N2CC(NC(=O)c3ccc4ccccc4c3)CC2=O)cc1 (configuration not stated)	.	.	.	-4%	-1%	20%
COC(=O)C(C)N1C(=O)S/C(=C/c2cc(C)n(-c3ccccn3)c2C)C1=O (configuration not stated)	50*	6%	57	2%	10%	.
NC(=O)c1cn(-c2ccccc2)nc1-c1cccnc1	-2	1%	-6	18%	-5%	14%
Cc1ccc(/C=C/C(=O)N2CCc3ccccc32)o1	50*	-9%	103*	5%	-19%	165%
Cc1nn(Cc2c(F)c(F)c(F)c(F)c2F)c(C)c1NC(=O)c1cccc(COc2ccccc2Cl)c1	69*	15%	162*	289%	1%	137%
C/C(=N/NC(=O)c1ccco1)c1cccnc1	26	.	29	?	-1%	35%
CCCCCC=CCC=CCCCCCCCC(=O)OCC	.	.	.	2%	.	-6%
COc1ccc(-n2nc(C(=O)NCC(=O)N3CCC(C)CC3)c3ccccc3c2=O)cc1Cl	38	12%	49*	-20%	-2%	-43%
CCNC(=S)N/N=C/c1cn(Cc2ccccc2F)c2ccccc12	17*	?	24	?	30%	?
O=C(Nc1ncc([N+](=O)[O-])s1)c1cccc([N+](=O)[O-])c1	43*	-76%	105*	0%	-8%	-45%
Cc1ccc2c(C)c(C(=O)N(C)Cc3nccn3C)oc2c1C	-2	-2%	-7	-18%	-5%	19%
SMILES	CHX counter	NS1 function inh	Shiga inhibitor	Pf growth 96h	SARS PLpro yeast	Pf growth 48h
Cc1cc(O)c(CN2CCN(c3ccccc3)CC2)cc1C	-3	1%	-13	.	1%	1.5µM*
CC(Sc1ncnc2c1cnn2-c1ccccc1)C(=O)NCC1CCCO1 (configuration not stated)	20*	-5%	64	?	-11%	-3%
COc1ccc(CCC(=O)NCCS(=O)(=O)N2CCN(c3ccccc3OC)CC2)cc1	-4	-19%	-16	38%	8%	-9%
O=C(CCN1C(=O)/C(=C/c2ccccc2Cl)SC1=S)NCCCN1CCOCC1	9	14%	5	13µM*	3%	?
O=C(O)c1c(Cl)c(Cl)c(Cl)c(Cl)c1-c1c2cc(I)c(=O)c(I)c-2oc2c(I)c(O)c(I)cc12	-7	.	-9	-26%	.	-7%
O=[N+]([O-])c1cc(Cl)ccc1Oc1ccc(-c2nnco2)cc1	7	.	-7	?	-3%	?
CCOc1ccc(/C=N/OCC(=O)Nc2ccc(OCc3ccccc3)cc2)cc1OC	17*	9%	37	?	-2%	-9%
Cc1cccc(N2CCN(C(=O)/C=C/c3cccs3)CC2)c1C	44*	.	64*	-7%	-70%	-27%
Cc1cc(C(=O)CSc2n[nH]c(N)n2)c(C)n1-c1ccc(F)cc1	40*	15%	61*	?	25%	54%
C[C@H]1CN([C@@H](C)CO)C(=O)c2cccc(NC(=O)C3CC3)c2O[C@H]1CN(C)C(=O)Nc1ccc2c(c1)OCO2	.	.	.	.	-4%	.
CCOc1ccc(S(=O)(=O)Nc2ccc(F)cc2)c(C)c1C	5	-65%	0	-17%	-38%	.
O=C(NC(=S)NC1CCN(Cc2ccccc2)CC1)c1ccc(F)cc1	-4	-4%	-5	?	2%	.
COc1ccc2c(c1)Cc1sc(NC(C)=O)nc1-2	40*	-9%	72*	-10%	-6%	90%
Cc1c(C(=O)Nc2nc3ccccc3[nH]2)cccc1[N+](=O)[O-]	15*	4%	28	43%	-10%	78%
Cc1cc(C(=O)NCc2ccc(F)cc2)c2ccccc2n1	9	-9%	-5	9%	2%	2%
CC(=O)c1cc2c(cc1NC(=O)CSc1nc3ccc(C)cc3[nH]1)OCO2	20*	3%	4	55%	15%	?
O=C(c1cnn(-c2ccccc2)c1)c1ccc2ccccc2c1O	15*	19%	39	150%	-1%	82%
